Source: PubChem
ULK1 inh – inhibitors of human ULK1 kinase; AlphaScreen Atg13 phosphorylation by ULK1, luminescence; inhibition, % at 5.96 µM; 1.9% of 30,000 active; AID 1259251; in the data active = inhibition above about 43%;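 also: 0% = median of compound wells and 100% = no enzyme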
ASK1 primary – human ASK1 kinase inhibition, primary screen. AlphaScreen MKK6 phosphorylation by ASK1, luminescence. inhibition, % at 7.44 µM. 0.99% of 22,000 active. AID 1159602; in the data active = inhibition above about 35%;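 also: 0% = median of compound wells and 100% = no enzyme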
TruHits interf – AlphaScreen optical interference dose response, ASK1 counter-screen | shares compounds with ASK1 primary | 20% of 220 active | AlphaScreen TruHits beads, signal interference counterscreen | IC50, µM;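 active = IC50 of 10 µM or lower in the counterscreen; inactive = IC50 above 10 µM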;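 also: loss of AlphaScreen light from TruHits beads alone with no ASK1 enzyme present; potency of signal reduction so a low IC50 flags an assay artifact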
* = called active by the depositor; i = inactive; nt = no result shown; ! = a repeat was not active. A selection: hits, their analogues and other compounds. The true share with any hit is near 2.4%.

SMILES	ULK1 inh	ASK1 primary	TruHits interf
c1cncc(CNc2nc(NCCN3CCOCC3)c3[nH]cnc3n2)c1	0.5	-3.9	nt
O=C(NCCCN1CCCC1=O)c1cc(Nc2ccc(N3CCOCC3)cc2)nc2ccccc12	4.4	4.4	nt
FC(F)(F)c1cccc(CNc2ccnc(-c3csc4ccccc34)n2)c1	-23.5	-13.2	nt
Nc1nccc(-c2ccc3nc(CCOc4ccc(CC(=O)NC5CC5)cc4)[nH]c3c2)n1	11.3	5.9	nt
Nc1ccc2c(c1)C1c3ccccc3C2c2ccccc21	-15.8	nt	nt
COc1ccc(CCNc2ccnc(Nc3ccc(N4CCOCC4)cc3)n2)cc1	7.9	42.5*	i
COc1ccc(-c2ncn(-c3ccc(Nc4nccc(-c5cc(C#N)cc(N6CCNCC6)c5)n4)cc3)n2)cn1	-387.0	44.6*	>19.2
O=C(Cc1ccccc1)Nc1cnn(-c2cccc(C(=O)N[C@@H]3CCc4ccccc43)c2)c1	5.8	15.9	nt
CC(C)N(CCNC(=O)Cc1cn(-c2ccc(N3CCOCC3)nn2)c2ccccc12)C(C)C	-1.8	-7.2	nt
Cc1cccc(Nc2ccc3c(cnn3-c3cccc(C(=O)NCCN4CCN(C)CC4)c3)c2)c1Cl	-32.5	24.0	nt
COc1cc2nc(Nc3nccc4ccccc34)nc(Nc3ccc(NC(C)=O)cc3)c2cc1OC	-2.0	69.1*	>19.4
Cc1ccc(-c2ncn(-c3ccc(Nc4nccc(-c5cncc(N6CCOCC6)c5)n4)cc3)n2)cn1	3.1	41.5*	>19.2
Cc1ccc(-c2ncn(-c3ccc(Nc4nccc(-c5cccc(-n6cccn6)c5)n4)cc3)n2)cn1	3.9	-6.5	nt
CC(C)N(CCNc1nc(Nc2cccc(N(C)C)c2)nc2c1ncn2C1CCCCC1)C(C)C	3.4	28.1	nt
CC(C)n1cnc2c(NCc3cccc(C(F)(F)F)c3)nc(Nc3ccc(N4CCOCC4)cc3)nc21	-11.9	54.6*!	6.4*
Cc1cc(NCCc2ccc(O)cc2)nc(Nc2cccc(N(C)C)c2)n1	-3.3	54.7*	8.99*
CC(=O)Nc1ccc(Nc2nc(N3CCOCC3)nc3c2ncn3C(C)C)cc1	32.2	2.9	nt
CC(=O)c1cccc(-c2nc(NCc3ccccc3)c3ncn(Cc4ccc(C(F)(F)F)cc4)c3n2)c1	-5.4	46.2*	>19.2
Nc1nc(Nc2ccc(N3CCOCC3)cc2)cc(Nc2ccc3c(c2)OCO3)n1	15.8	37.3*	>16.8
Cc1ccc(S(=O)(=O)/N=C2/C(Cl)=C(Cl)C(=O)c3ccccc32)cc1	-2.4	nt	nt
OCCNc1cc(-c2csc3ccccc23)ncn1	1.1	-0.9	nt
CC(=O)N1CCC(Nc2ncc3cccc(-c4ccc(C)nc4)c3n2)CC1	11.2	-5.3	nt
Nc1cc(C2=C3C=C(Br)N=C3C(=O)NCC2)c(O)[nH]1	30.9	16.9	nt
CCCNc1nc(Nc2nc3ccccc3n2C)nc2c1ncn2C(C)C	10.4	8.2	nt
Cc1ccc(C(=O)NNC(=O)C(=O)NC(C)(C)C)cc1	-3.6	nt	nt
SMILES	ULK1 inh	ASK1 primary	TruHits interf
CC(C)n1cnc2c(Nc3ccc(N4CCOCC4)cc3)nc(Nc3ccc4ncccc4c3)nc21	29.3	12.1	nt
c1ccc(CNc2ncnc3nc(Nc4ccncn4)[nH]c23)cc1	7.6	-0.5	nt
Cc1[nH]ncc1-c1ccc2nc(NC(=O)C3COc4ccc(F)cc4C3)sc2c1 (centres undefined)	14.1	38.7*	>19.2
Cc1cc(NCCOc2ccccc2)nc(Nc2cccc(N(C)C)c2)n1	9.0	56.6*	6.04*
Cc1cccc(Nc2ccc3c(cnn3-c3cccc(C(=O)NCCN4CCNCC4)c3)c2)c1Cl	-45.8	43.1*	>19.2
O=C(Nc1ccc2c(c1)OCO2)c1ccc2nc(NCCN3CCOCC3)sc2c1	3.5	3.9	nt
NS(=O)(=O)c1ccc(Nc2nccc(-c3ccccc3)n2)cc1	6.6	7.8	nt
Oc1ccc(CCNc2nc(Nc3ncccn3)nc3nc[nH]c23)cc1	8.0	-6.0	nt
Cc1cc(NCCc2ccc(O)cc2)nc(N2CCN(Cc3ccc4c(c3)OCO4)CC2)n1	7.9	37.0*	>18.1
Cc1nc(C)n(-c2ccc(Nc3ncc(F)c(-c4cc(F)cc(N5CCN(C)CC5)c4)n3)cc2)n1	0.3	9.3	nt
COc1ccc(CCNc2nc(N3CCN(Cc4ccc5c(c4)OCO5)CC3)nc3c2ncn3C2CCCCC2)cc1	14.6	47.6*	>22.5
CCNc1ncc(C(=O)NC2CC2)s1	-2.3	1.7	nt
CC(C)n1c(NCCN2CCOCC2)nc2c(Nc3ccc4c(c3)OCO4)ncnc21	5.8	-3.2	nt
c1ccc(OCCNc2nc(N3CCN(Cc4ccc5c(c4)OCO5)CC3)nc3c2ncn3C2CCCCC2)cc1	15.8	38.7*	>20.1
COc1ccc(-c2nc(NCc3cccnc3)c3[nH]cnc3n2)cc1	41.5	4.9	nt
OCC1CCCN1c1nc(NC2CCN(Cc3ccccc3)CC2)c2ncn(-c3ccccc3)c2n1 (centres undefined)	-5.8	-5.4	nt
Cc1cnc(Nc2ccc(N3CCOCC3)cc2)nc1NCc1ccccc1	16.5	37.4*	>20.2
CCCNC(=O)c1cncc(-c2csc3ccccc23)c1	7.3	-18.9	nt
COc1cc(Nc2nc(-c3c(C)noc3C)nc3c2ncn3Cc2ccc(C(F)(F)F)cc2)cc(OC)c1OC	-46.0	36.8*	>27.5
CCN(CC)C(=O)C1CCCN(c2ncc(C(=O)Nc3ccc(Oc4ccccc4)cc3)s2)C1 (centres undefined)	-4.7	4.2	nt
c1ccc(N2CCN(c3nc(Nc4ccc(N5CCOCC5)cc4)c4ncn(-c5ccsc5)c4n3)CC2)nc1	-2.8	45.3*	>20
Cn1nnc(-c2ccc(Nc3nccc(-c4ccc(N5CCC(O)CC5)c(C#N)c4)n3)cc2)n1	28.1	0.3	nt
COc1ccc(CCNc2nc(NCc3cccnc3)nc3c2ncn3Cc2ccc(C(F)(F)F)cc2)cc1	-17.0	5.2	nt
CCN(CC)c1nc(Nc2ccc(N3CCOCC3)cc2)nc(N2CCN(Cc3ccc4c(c3)OCO4)CC2)n1	8.0	42.7*	>18.8
c1ccc2c(c1)CCN(c1nccc(Nc3ccc(N4CCOCC4)cc3)n1)C2	6.7	49.5*	i
SMILES	ULK1 inh	ASK1 primary	TruHits interf
COc1cc2nc(Nc3ccc(N4CCOCC4)cc3)nc(Nc3cc(OC)c(OC)c(OC)c3)c2cc1OC	-3.8	52.9*	7.74*
c1ccc2[nH]c(CNc3nc(-c4ccc(N5CCOCC5)nc4)nc4c3ncn4C3CCCCC3)nc2c1	-18.7	-22.8	nt
CN(C)CCNC(=O)c1ccccc1Nc1ccnc(Nc2ccc(N3CCOCC3)cc2)c1	0.8	-12.0	nt
Cc1cc(NC2CCN(Cc3ccccc3)CC2)nc(Cl)n1	-5.0	-28.1	nt
NC(=O)c1cc2ccccc2cc1Nc1ccnc(Nc2ccc(N3CCOCC3)cc2)c1	-1.7	36.2*	>19.2
CC(C)n1c(N2CCN(c3ccccn3)CC2)nc2c(NC3CCN(Cc4ccccc4)CC3)ncnc21	7.1	-13.6	nt
CC(=O)Nc1ccc(Nc2cc(Nc3ccncc3)nc(N)n2)cc1	2.2	-0.9	nt
c1cc(-n2cnc(N3CCOCC3)n2)ccc1Nc1ncc2ccc(-c3cn[nH]n3)cc2n1	59.2*	48.6*	>19.2
CC(C)n1cnc2c(Nc3ccccc3)nc(-c3csc4ccccc34)nc21	-10.1	-3.1	nt
Cc1cnc(NCCCN2CCCC2=O)nc1NCCCN1CCCC1=O	0.9	-1.8	nt
COc1ccc(CCNc2cc(N3CCN(c4ccccn4)CC3)ncn2)cc1	-11.6	-1.5	nt
